Each structure is given as a SMILES string. Hit rate of the full screen: of about 220,000 compounds, about 10 (0.005%) were called active. The calls are words filed in the database; no cut-off is given here. Shown is part of a subset that was picked to be rich in actives.

Consider one compound from ChEMBL document CHEMBL1201862, “PubChem BioAssay data set” (2004).

The test can be described thus: compounds boosting herpes simplex virus growth – fold increase, host cell viability (AID 1956). Format: functional.
Take `N#C/C(=C/c1ccc(N2CCOCC2)o1)C(=O)NC1CCCCC1`: the Conc @ Max Fold Incr is 25 µM (active).
